# Inconclusive results are not listed. Calls of active or inactive are those of the source. Calls follow the shape of the dose curve; as a rule, active = well fitted cell-killing curve with a large enough effect; inconclusive = small, poorly fitted or top-dose-only effect; inactive = no such curve, though single readings can be large or run the other way.
# Assay: qHTS of pediatric cancer cell lines to identify multiple opportunities for drug repurposing: Primary screen for Rh30 cells (AID 1347107); also: nearly all actives have a fitted effect of over 75% in size
# Details: Rh30 rhabdomyosarcoma viability, CellTiter-Glo luminescence, 48 h; series mostly up to 46 µM; activity change, negative = cytotoxic: at the top concentration
# Outline: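 Viability after 48 h compound treatment at 37C, 500-1,000 cells/well, read as ATP luminescence with CellTiter-Glo. Primary screens used 11-point (MIPE, 0.78 nM-46 µM) or 8-point (NPC, 0.59 nM-46 µM) final concentrations; follow-up screens used 11-point dilutions.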
# % is scaled to controls: 0 for no effect and ±100 for the full control effect.
row,Compound,"activity change, negative = cytotoxic"
1,O=S(=O)(O)C(F)(F)C(F)(F)C(F)(F)C(F)(F)F,32.7% [at 92.7 µM] (inactive)
2,CC1=C(C(=O)O)N2C(=O)[C@@H](N)[C@H]2SC1,28.5% [at 16.1 µM] (inactive)
3,CCOC(=O)Nc1ccc(NCc2ccc(F)cc2)cc1N,-0.27% (inactive)
4,CC(C)N(CCNC(=O)CN1CCCC1=O)C(C)C,11.2% (inactive)
5,Nc1ccc(Cl)cc1N,24.4% [at 92.7 µM] (inactive)
6,CCC1(CCC(C)C)C(=O)NC(=O)NC1=O,8.22% [at 92.7 µM] (inactive)
7,Cc1nc(-c2ccc(-c3ccc(C(=O)N4CCc5cc6c(cc54)C4(CCN(C)CC4)CO6)cc3)c(C)c2)no1,20.1% (inactive)
8,CC(O)=C(C#N)C(=O)Nc1cc(Br)ccc1Br,9.67% (inactive)
9,O=C(O)c1cc(Oc2ccc(C(F)(F)F)cc2Cl)ccc1[N+](=O)[O-],15% (inactive)
10,CCOCCOC(C)=O,24.2% [at 92.7 µM] (inactive)
11,C[C@]12CC[C@@H]3[C@@H](CCC4=CC(=O)CC[C@@H]43)[C@@H]1CC[C@@H]2OC(=O)CCc1ccccc1,-0.725% (inactive)
12,C#C[C@]1(O)C=C[C@@H]2[C@@H]3CCC4=CC(=O)CC[C@@H]4[C@H]3CC[C@@]21CC,18% (inactive)
13,O=[N+]([O-])/N=C1\NCCN1Cc1ccc(Cl)nc1,3.59% (inactive)
14,CCCCC(CC)COC(=O)c1ccccc1C(=O)OCC(CC)CCCC (stereo not drawn),26.2% [at 92.7 µM] (inactive)
15,C[C@H]([C@H](O)CCC(C)(C)O)[C@H]1CC[C@@]2(O)C3=CC(=O)[C@@H]4C[C@@H](O)[C@@H](O)C[C@]4(C)[C@@H]3CC[C@]12C,15.3% (inactive)
16,CCC(=O)O[C@@H]1C=C2CCC3C(CCC4(C)C3CC[C@@H]4OC(=O)CC)C2CC1 (stereo partly drawn),16% (inactive)
17,Cc1ccc(Cl)c(O)c1,26.5% (inactive)
18,O=[N+]([O-])c1ccc([As](=O)(O)O)cc1,24.3% (inactive)
